Drawing on publication PMC7862700, “An all-to-all approach to the identification of sequence-specific readers for epigenetic DNA modifications on cytosine”, this text covers binding signal for one sequence.

Common to all, as to assay: DAPPL (digital affinity profiling via proximity ligation, sequencing); 10 mM Tris-HCl pH 7.5, 50 mM NaCl, 1 mM DTT, 4% glycerol, room temperature, 30 min; GST-TFs on glutathione beads, 16-mer random dsDNA library, 0.1% formaldehyde crosslink after washing; high values mean tight binding
One test concerns the target T1, FEV (Homo sapiens, UniProt Q99581 1-238).
T1 sequence: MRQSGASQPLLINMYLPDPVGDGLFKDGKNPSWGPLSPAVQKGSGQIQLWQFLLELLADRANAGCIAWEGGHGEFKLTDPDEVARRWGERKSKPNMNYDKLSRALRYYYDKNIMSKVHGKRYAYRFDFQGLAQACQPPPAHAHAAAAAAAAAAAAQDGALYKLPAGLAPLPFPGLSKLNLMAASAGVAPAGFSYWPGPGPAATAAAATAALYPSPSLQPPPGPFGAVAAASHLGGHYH
The conditions noted are these: protein: recombinant; tags: N-terminal GST; dsDNA, one strand shown. A digest of the protocol: (§1)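 Human transcription factors carrying a GST fusion were produced in yeast, bound to glutathione beads, tagged with DNA barcodes and pooled together with a tag-only sample. Each pool was held with 200 nmole of a random double-stranded 16-mer DNA library in Tris/NaCl/DTT/glycerol buffer for 30 min at room temperature, then washed, crosslinked in 0.1% formaldehyde, proximity-ligated with BsaI/T4 ligase (1 h, 37 °C), PCR-amplified and sequenced on an Illumina NextSeq500. Binding signal is the read frequency of each hexamer for a given factor divided by its frequency in the tag-only sample.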

The target of a further test is ETV5 (Homo sapiens, UniProt P41161 1-510). The following applies: protein: recombinant; tags: N-terminal GST; dsDNA, one strand shown. A digest of the protocol:
as §1

The target of the next test is HSF1 (Homo sapiens, UniProt Q00613 1-529). The conditions noted are these: protein: recombinant; tags: N-terminal GST; chain copies: 3; dsDNA, one strand shown. A digest of the protocol:
as §1

A further test has as its target T2, SPIC (Homo sapiens, UniProt Q8N5J4 1-248).
T2 sequence: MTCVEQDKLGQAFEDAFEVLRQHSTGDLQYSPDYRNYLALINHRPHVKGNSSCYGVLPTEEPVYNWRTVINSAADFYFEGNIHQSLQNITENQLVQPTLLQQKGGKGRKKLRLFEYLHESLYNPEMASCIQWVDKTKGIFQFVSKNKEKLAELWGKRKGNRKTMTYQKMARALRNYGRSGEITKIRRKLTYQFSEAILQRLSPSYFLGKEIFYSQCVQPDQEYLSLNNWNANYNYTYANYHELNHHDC
The following applies: protein: recombinant; tags: N-terminal GST; dsDNA, one strand shown. A digest of the protocol:
as §1

Another test deals with ELF4 (Homo sapiens, UniProt Q99607 1-663). The following applies: protein: recombinant; tags: N-terminal GST; dsDNA, one strand shown. A digest of the protocol:
as §1

The target of a further test is T3, ELK4 (Homo sapiens, UniProt P28324-2 1-405).
T3 sequence: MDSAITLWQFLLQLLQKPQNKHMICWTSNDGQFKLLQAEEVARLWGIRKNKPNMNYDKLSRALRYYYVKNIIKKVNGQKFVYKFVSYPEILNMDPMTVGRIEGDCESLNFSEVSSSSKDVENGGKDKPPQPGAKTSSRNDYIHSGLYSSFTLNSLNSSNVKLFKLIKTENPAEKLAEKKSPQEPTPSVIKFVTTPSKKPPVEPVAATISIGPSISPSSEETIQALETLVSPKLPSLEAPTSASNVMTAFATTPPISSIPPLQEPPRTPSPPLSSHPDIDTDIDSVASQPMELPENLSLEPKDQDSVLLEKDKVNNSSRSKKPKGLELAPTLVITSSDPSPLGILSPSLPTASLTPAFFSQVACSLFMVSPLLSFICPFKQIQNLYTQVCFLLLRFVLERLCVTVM
The following applies: protein: recombinant; tags: N-terminal GST; dsDNA, one strand shown. A digest of the protocol:
as §1

The target of a further test is T4, ETV2 (Homo sapiens, UniProt O00321 1-342).
T4 sequence: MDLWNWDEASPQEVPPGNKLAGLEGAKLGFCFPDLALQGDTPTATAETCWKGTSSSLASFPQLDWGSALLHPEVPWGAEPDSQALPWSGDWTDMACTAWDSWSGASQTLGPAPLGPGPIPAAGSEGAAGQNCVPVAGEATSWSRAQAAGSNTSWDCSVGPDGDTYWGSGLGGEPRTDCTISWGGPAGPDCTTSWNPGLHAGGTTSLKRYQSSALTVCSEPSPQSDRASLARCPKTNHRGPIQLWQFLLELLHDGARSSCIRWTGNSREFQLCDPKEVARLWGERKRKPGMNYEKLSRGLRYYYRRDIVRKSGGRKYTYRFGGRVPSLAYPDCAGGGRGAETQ
The conditions noted are these: protein: recombinant; tags: N-terminal GST; dsDNA, one strand shown. A digest of the protocol:
as §1

The target of a further test is T5, ELF3 (Homo sapiens, UniProt P78545 1-371).
T5 sequence: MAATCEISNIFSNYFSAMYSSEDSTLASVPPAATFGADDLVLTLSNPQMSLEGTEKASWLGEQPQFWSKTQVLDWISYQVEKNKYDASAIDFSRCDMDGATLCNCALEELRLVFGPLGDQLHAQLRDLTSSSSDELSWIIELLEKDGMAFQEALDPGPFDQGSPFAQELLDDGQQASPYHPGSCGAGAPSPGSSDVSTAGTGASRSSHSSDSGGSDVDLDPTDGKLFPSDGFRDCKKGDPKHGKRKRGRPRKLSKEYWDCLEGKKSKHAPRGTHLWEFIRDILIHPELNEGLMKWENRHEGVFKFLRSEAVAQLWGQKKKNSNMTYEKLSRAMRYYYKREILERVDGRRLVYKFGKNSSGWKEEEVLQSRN
The conditions noted are these: protein: recombinant; tags: N-terminal GST; dsDNA, one strand shown. A digest of the protocol:
as §1

For the next test, the target named is CRX (Homo sapiens, UniProt O43186 1-299). The conditions noted are these: protein: recombinant; tags: N-terminal GST; dsDNA, one strand shown. A digest of the protocol: as §1
The next test has as its target ETV1 (Homo sapiens, UniProt P50549 1-477). The following applies: protein: recombinant; tags: N-terminal GST; dsDNA, one strand shown. A digest of the protocol:
as §1

For the next test, the target named is T6, ERF (Homo sapiens, UniProt P50548 1-548).
T6 sequence: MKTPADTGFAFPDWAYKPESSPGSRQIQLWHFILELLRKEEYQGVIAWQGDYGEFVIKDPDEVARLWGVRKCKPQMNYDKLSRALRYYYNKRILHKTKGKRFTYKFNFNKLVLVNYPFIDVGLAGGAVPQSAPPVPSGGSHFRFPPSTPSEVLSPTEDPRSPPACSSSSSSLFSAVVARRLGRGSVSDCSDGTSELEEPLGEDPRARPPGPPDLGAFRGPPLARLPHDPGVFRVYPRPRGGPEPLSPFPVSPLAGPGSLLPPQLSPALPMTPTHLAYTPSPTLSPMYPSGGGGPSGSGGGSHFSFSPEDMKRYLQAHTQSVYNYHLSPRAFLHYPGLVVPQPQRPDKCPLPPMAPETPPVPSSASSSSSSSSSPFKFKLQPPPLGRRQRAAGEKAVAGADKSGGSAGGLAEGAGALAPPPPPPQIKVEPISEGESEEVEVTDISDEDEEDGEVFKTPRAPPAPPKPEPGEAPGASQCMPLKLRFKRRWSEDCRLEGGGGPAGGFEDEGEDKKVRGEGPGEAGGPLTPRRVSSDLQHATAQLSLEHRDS
The following applies: protein: recombinant; tags: N-terminal GST; dsDNA, one strand shown. A digest of the protocol:
as §1

A further test has as its target T7, ETV3L (Homo sapiens, UniProt Q6ZN32 1-361).
T7 sequence: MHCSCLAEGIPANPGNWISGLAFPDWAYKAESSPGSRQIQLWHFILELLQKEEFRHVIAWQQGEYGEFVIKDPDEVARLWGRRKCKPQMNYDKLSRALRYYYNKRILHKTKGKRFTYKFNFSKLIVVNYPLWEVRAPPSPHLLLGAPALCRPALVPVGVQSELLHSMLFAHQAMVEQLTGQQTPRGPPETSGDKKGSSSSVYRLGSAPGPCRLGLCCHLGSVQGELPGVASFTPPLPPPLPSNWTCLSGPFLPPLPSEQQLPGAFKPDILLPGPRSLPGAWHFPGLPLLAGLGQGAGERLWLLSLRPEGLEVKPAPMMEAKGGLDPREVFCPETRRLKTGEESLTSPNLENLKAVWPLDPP
The conditions noted are these: protein: recombinant; tags: N-terminal GST; dsDNA, one strand shown. A digest of the protocol: as §1

The next test addresses T8, ETS2 (Homo sapiens, UniProt P15036 1-469).
T8 sequence: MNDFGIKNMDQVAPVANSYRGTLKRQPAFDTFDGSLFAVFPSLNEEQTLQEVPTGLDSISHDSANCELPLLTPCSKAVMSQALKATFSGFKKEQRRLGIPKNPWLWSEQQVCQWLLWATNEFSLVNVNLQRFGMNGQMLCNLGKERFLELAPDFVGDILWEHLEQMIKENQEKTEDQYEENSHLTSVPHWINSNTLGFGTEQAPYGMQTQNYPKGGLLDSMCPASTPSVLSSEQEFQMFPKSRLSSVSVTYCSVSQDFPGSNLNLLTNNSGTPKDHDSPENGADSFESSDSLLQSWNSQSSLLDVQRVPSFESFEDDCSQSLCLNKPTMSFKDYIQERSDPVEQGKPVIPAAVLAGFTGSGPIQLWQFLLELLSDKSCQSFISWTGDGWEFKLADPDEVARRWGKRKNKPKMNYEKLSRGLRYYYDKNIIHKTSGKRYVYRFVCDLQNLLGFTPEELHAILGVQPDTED
The following applies: protein: recombinant; tags: N-terminal GST; dsDNA, one strand shown. A digest of the protocol:
as §1

For the next test, the target named is T9, SPDEF (Homo sapiens, UniProt O95238 1-335).
T9 sequence: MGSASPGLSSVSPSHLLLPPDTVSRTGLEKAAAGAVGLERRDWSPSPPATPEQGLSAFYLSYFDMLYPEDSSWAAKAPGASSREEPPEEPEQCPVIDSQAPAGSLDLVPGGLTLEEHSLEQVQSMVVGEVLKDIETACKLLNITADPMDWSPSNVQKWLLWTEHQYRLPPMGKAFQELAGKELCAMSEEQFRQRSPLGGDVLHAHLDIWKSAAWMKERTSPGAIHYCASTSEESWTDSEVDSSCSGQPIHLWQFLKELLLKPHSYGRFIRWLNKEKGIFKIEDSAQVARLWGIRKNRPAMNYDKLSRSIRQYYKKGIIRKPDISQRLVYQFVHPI
The following applies: protein: recombinant; tags: N-terminal GST; dsDNA, one strand shown. A digest of the protocol: as §1

For a further test, the target named is T10, ETV7 (Homo sapiens, UniProt Q9Y603 1-341).
T10 sequence: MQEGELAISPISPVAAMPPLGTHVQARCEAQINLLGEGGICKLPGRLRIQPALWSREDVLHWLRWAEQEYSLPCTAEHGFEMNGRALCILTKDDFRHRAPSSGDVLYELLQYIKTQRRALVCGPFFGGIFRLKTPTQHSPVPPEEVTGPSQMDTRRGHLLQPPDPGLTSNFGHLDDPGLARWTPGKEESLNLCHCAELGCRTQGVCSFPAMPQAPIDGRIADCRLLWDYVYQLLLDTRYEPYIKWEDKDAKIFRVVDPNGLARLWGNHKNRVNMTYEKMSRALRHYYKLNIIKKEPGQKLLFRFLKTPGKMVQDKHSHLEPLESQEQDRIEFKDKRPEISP
The following applies: protein: recombinant; tags: N-terminal GST; dsDNA, one strand shown. A digest of the protocol: as §1

A further test deals with T11, ELF5 (Homo sapiens, UniProt Q9UKW6-2 1-255).
T11 sequence: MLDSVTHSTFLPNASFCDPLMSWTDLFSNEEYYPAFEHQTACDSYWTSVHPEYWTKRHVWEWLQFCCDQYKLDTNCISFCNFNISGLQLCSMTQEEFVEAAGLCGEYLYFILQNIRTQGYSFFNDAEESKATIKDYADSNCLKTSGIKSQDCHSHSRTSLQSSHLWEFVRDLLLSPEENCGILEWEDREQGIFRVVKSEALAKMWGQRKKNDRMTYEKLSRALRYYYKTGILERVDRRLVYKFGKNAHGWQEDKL
The conditions noted are these: protein: recombinant; tags: N-terminal GST; dsDNA, one strand shown. A digest of the protocol:
as §1

A further test deals with T12, ETV3 (Homo sapiens, UniProt P41162-2 1-143).
T12 sequence: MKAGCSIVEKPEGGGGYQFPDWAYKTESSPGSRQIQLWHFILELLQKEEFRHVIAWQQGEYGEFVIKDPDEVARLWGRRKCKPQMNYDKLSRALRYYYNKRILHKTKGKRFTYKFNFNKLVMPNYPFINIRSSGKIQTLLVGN
The conditions noted are these: protein: recombinant; tags: N-terminal GST; dsDNA, one strand shown. A digest of the protocol:
as §1

For another test, the target named is ETV6 (Homo sapiens, UniProt P41212 1-452). The conditions noted are these: protein: recombinant; tags: N-terminal GST; dsDNA, one strand shown. A digest of the protocol:
as §1

Chain of ELF4 (Q99607 whole entry): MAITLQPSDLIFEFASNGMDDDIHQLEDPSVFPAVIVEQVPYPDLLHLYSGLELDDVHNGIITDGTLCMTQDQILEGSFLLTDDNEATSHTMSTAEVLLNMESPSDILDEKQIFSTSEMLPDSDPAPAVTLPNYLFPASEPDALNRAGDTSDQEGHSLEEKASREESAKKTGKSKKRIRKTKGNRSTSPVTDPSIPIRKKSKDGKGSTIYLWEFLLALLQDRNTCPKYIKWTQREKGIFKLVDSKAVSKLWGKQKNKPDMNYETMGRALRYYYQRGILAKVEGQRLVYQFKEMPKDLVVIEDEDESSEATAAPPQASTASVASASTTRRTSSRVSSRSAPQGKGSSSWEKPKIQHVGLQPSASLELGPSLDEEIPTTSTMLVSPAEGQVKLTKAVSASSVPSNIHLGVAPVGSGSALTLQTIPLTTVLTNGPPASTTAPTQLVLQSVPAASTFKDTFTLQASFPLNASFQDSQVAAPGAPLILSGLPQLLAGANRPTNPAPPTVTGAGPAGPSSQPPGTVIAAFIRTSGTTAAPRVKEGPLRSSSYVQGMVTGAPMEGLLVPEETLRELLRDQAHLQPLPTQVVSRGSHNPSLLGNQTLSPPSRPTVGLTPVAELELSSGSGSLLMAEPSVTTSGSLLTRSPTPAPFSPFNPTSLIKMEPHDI
Chain of ETV6 (P41212 whole entry): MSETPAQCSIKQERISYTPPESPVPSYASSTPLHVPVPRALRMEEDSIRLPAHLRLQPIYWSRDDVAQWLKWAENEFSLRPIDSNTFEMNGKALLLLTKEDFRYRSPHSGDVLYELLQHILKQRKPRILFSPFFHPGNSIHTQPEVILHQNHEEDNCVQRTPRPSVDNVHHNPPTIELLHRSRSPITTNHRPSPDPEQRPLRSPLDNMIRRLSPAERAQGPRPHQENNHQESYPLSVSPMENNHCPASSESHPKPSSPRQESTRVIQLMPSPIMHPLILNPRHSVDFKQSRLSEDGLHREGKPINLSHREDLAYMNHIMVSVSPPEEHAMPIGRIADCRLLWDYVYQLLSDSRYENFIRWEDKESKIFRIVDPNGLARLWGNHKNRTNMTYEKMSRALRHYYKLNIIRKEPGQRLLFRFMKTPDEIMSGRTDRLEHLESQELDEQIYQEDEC
Chain of CRX (O43186 whole entry): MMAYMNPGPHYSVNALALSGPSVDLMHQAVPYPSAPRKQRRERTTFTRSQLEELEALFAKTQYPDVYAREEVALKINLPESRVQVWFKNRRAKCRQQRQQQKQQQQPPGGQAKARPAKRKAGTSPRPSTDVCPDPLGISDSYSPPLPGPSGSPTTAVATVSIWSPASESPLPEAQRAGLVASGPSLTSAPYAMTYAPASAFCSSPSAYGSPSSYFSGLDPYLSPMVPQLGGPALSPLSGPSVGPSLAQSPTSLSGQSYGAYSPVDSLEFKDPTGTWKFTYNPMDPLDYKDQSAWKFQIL
Chain of HSF1 (Q00613 whole entry): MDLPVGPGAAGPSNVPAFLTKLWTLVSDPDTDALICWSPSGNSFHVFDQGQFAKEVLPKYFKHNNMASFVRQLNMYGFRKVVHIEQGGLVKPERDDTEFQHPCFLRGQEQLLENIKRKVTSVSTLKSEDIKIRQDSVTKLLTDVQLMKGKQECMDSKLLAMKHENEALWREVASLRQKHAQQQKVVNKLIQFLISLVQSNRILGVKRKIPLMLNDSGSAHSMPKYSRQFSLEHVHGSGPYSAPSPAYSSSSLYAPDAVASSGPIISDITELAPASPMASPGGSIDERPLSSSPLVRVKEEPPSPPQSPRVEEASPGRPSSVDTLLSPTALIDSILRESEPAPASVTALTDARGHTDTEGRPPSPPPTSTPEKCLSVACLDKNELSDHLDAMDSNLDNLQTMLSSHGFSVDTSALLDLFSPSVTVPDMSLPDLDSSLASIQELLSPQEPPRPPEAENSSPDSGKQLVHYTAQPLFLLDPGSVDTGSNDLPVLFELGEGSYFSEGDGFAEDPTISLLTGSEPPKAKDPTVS
Chain of ETV1 (P50549 whole entry): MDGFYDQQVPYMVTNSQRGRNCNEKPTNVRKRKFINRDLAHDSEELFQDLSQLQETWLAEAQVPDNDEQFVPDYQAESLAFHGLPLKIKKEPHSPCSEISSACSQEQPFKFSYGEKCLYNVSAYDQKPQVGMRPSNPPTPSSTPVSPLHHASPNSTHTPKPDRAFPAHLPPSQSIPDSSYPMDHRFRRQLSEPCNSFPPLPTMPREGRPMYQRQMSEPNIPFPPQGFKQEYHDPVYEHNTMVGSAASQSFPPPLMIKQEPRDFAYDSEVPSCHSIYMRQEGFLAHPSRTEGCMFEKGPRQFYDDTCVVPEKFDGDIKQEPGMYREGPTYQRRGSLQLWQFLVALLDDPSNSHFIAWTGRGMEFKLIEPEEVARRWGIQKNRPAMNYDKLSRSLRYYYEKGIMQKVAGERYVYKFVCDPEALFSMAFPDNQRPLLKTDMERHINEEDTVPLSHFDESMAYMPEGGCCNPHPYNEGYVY
Chain of ETV5 (P41161 whole entry): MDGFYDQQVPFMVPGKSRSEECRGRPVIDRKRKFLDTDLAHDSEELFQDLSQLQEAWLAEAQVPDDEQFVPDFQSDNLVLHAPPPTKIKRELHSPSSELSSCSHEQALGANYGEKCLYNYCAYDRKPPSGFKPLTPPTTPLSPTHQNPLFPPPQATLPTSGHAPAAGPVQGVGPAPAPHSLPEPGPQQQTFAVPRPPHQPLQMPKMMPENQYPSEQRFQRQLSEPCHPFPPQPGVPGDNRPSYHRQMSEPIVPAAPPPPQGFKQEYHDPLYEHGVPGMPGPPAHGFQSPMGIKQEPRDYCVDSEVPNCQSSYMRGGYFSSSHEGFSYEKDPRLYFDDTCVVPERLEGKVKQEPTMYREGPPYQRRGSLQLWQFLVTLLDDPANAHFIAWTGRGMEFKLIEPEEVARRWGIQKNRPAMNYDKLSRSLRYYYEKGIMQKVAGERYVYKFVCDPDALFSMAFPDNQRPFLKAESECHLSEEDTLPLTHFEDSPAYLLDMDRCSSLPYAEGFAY

As to GCGATG, the binding signal is 1.22 fold enrichment (6-mer frequency, TF over GST control) in the test with FEV; 1.25 fold enrichment (6-mer frequency, TF over GST control) with ETV5; 1.08 fold enrichment (6-mer frequency, TF over GST control) with HSF1; 1.07 fold enrichment (6-mer frequency, TF over GST control) with SPIC; 1.21 fold enrichment (6-mer frequency, TF over GST control) in the test with ELF4; 1.2 fold enrichment (6-mer frequency, TF over GST control) with ELK4. Moreover, the binding signal with ETV2 is 1.25 fold enrichment (6-mer frequency, TF over GST control); in the test with ELF3 it was 1.26 fold enrichment (6-mer frequency, TF over GST control); with CRX it was 1.03 fold enrichment (6-mer frequency, TF over GST control); with ETV1 it was 1.15 fold enrichment (6-mer frequency, TF over GST control); with ERF it was 1.38 fold enrichment (6-mer frequency, TF over GST control); with ETV3L, 1.26 fold enrichment (6-mer frequency, TF over GST control). For the same sequence, the binding signal with ETS2 is 1.35 fold enrichment (6-mer frequency, TF over GST control); in the test with SPDEF it was 1.29 fold enrichment (6-mer frequency, TF over GST control); in the test with ETV7, 1.31 fold enrichment (6-mer frequency, TF over GST control); in the test with ELF5 it was 1.17 fold enrichment (6-mer frequency, TF over GST control); in the test with ETV3 it was 1.28 fold enrichment (6-mer frequency, TF over GST control); in the test with ETV6, 1.18 fold enrichment (6-mer frequency, TF over GST control).
